In the supplement of paper PMC9694430:

Columns and labels:
Assay in all cases: thermal shift delta Tm vs DMSO control; higher = stronger stabilization (binding)
Settings in all cases: 12.5 µM; protein concentration 2 µM
[1] = system: LOC_OS02G45750-cb003
Procedure, shortened: (§1)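 Purified, E. coli-expressed rice kinase domain constructs were tested by differential scanning fluorimetry in 96-well plates: 19.5 μl of 2 μM kinase in 100 mM potassium phosphate pH 7.5, 150 mM NaCl, 10% glycerol, 5 × SYPRO Orange, plus compound in DMSO. Fluorescence was read from 25°C to 95°C at 0.05°C/s. Melting temperatures came from Boltzmann fits, and the shift is the triplicate mean relative to protein with DMSO alone.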

[2] = system: LOC_OS02G54510-cb004
Procedure, shortened: as §1

[3] = system: LOC_OS03G04050-cb001
Procedure, shortened: as §1

[4] = system: LOC_OS03G12390-cb001
Procedure, shortened: as §1

[5] = system: LOC_OS03G27990-cb004
Procedure, shortened: as §1

[6] = system: LOC_OS03G50450-cb001
Procedure, shortened: as §1

[7] = system: LOC_OS03G50810-cb003
Procedure, shortened: as §1

[8] = system: LOC_OS04G35114-cb001
Procedure, shortened: as §1

[9] = system: T1, LOC_OS04G38480-cb003
T1 sequence (whole entry): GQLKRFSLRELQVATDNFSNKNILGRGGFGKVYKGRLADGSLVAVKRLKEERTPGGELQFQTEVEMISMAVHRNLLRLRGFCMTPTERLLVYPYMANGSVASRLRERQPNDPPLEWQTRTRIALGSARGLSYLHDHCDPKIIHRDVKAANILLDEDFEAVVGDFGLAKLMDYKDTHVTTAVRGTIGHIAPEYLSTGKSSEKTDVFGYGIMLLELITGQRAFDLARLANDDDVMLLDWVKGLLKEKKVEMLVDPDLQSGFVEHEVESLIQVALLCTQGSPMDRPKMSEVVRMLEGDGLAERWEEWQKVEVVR
Procedure, shortened: as §1

[10] = system: T2, LOC_OS04G41100-cb001
T2 sequence (whole entry): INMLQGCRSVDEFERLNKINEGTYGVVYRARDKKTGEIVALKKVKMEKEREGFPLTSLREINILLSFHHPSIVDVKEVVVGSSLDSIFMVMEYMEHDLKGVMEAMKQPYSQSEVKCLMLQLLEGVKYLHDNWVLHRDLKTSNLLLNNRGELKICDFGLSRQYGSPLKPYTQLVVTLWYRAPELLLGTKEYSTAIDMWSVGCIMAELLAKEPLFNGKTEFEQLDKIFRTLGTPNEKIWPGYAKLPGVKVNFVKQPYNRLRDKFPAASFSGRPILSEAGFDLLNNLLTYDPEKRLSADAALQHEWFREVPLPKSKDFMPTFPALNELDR
Procedure, shortened: as §1

[11] = system: LOC_OS04G57630-cb004
Procedure, shortened: as §1

[12] = system: LOC_OS05G07850-cb002
Procedure, shortened: as §1

[13] = system: LOC_OS05G16824-cb004
Procedure, shortened: as §1

[14] = system: LOC_OS05G28520-cb001
Procedure, shortened: as §1

[15] = system: LOC_OS05G30820-cb001
Procedure, shortened: as §1

[16] = system: LOC_OS05G43570-cb004
Procedure, shortened: as §1

[17] = system: LOC_OS06G16330-cb003
Sequence of LOC_OS06G16330-cb003 (as listed by the source): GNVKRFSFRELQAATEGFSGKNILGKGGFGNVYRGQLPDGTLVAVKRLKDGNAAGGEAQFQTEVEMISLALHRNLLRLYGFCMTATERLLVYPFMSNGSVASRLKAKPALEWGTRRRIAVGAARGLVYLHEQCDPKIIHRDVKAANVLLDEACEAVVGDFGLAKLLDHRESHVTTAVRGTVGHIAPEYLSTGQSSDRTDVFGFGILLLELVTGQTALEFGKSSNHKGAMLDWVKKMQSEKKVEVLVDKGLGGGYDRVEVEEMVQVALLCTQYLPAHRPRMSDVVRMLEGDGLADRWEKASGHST
Procedure, shortened: as §1

[18] = system: T3, LOC_OS06G22820-cb001
T3 sequence (whole entry): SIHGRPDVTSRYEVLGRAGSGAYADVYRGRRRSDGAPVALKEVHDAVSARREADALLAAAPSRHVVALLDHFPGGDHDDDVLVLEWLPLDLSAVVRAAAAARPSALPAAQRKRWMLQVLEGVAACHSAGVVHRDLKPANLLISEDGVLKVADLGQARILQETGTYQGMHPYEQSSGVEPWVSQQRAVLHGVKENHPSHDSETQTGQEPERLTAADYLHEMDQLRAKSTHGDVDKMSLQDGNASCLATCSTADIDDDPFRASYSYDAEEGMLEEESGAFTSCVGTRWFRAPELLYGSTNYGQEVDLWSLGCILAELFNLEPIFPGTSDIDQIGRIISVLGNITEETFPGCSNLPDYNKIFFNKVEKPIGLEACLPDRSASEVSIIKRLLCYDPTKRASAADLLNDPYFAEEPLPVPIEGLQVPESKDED
Procedure, shortened: as §1

[19] = system: LOC_OS07G06570-cb004
Procedure, shortened: as §1

[20] = system: LOC_OS07G07230-cb001
Procedure, shortened: as §1

SMILES | thermal shift delta Tm [1] [°C] | thermal shift delta Tm [2] [°C] | thermal shift delta Tm [3] [°C] | thermal shift delta Tm [4] [°C] | thermal shift delta Tm [5] [°C] | thermal shift delta Tm [6] [°C] | thermal shift delta Tm [7] [°C] | thermal shift delta Tm [8] [°C] | thermal shift delta Tm [9] [°C] | thermal shift delta Tm [10] [°C] | thermal shift delta Tm [11] [°C] | thermal shift delta Tm [12] [°C] | thermal shift delta Tm [13] [°C] | thermal shift delta Tm [14] [°C] | thermal shift delta Tm [15] [°C] | thermal shift delta Tm [16] [°C] | thermal shift delta Tm [17] [°C] | thermal shift delta Tm [18] [°C] | thermal shift delta Tm [19] [°C] | thermal shift delta Tm [20] [°C]
Cc1ccc(NC(=O)c2cccc(N(C)C)c2)cc1NC(=O)c1ccc(O)cc1 | 0.7 | 0.45 | 0.56 | 0.34 | 0.26 | 0.28 | 0.7 | 0.46 | 0.87 | 0.23 | 0.32 | 0.13 | 0.14 | 0.63 | 0.58 | 0.61 | 0.4 | 0.59 | 0.77 | 0.22
CO[C@@H](C)Cn1c(=O)n(C)c2cnc3ccc(-c4cncc(C(C)(C)O)c4)cc3c21 | 1.57 | 0.18 | 0.72 | 0.09 | 0.68 | 0.89 | 0.67 | 3.42 | 1.29 | 0.38 | 0.18 | 4.35 | -0.98 | 0.31 | 0.49 | 0.43 | 0.71 | 0.7 | 0.91 | 0.7
COc1cc2ncnc(Nc3ccc(O)c(Br)c3)c2cc1OC | 1.02 | 0.71 | 0.44 | 4.5 | 2.33 | -0.05 | 2.28 | 4.51 | 2.11 | 0.46 | 0.28 | 12 | -0.59 | 0.86 | 0.54 | 0.23 | 5.86 | 0.8 | 1.76 | 0.01
OC(c1cc(-c2ccc(Cl)cc2)nc2ccccc12)C1CCCCN1 (stereo not given) [Vacquinol-1] | 1.11 | -0.34 | 0.42 | 0.39 | 0.57 | 1.11 | 0.65 | 0.88 | 1.95 | 0.59 | 0.38 | 3.49 | 1.23 | 0.66 | 0.43 | 0.64 | 0.55 | 0.46 | 0.14 | -0.36
NC(=O)c1cnc(N[C@@H]2CCCC[C@@H]2N)nc1Nc1cccc(-n2nccn2)c1 | 2.02 | 2.55 | 0.07 | 1.42 | 1.98 | 3.61 | 0.99 | 1.31 | 0.85 | 0.63 | 0.91 | 6.88 | 6.77 | -0.14 | 2.09 | 0.39 | 5.31 | 0.77 | 1.27 | 0.71
COc1ccc(-c2ccc3ncc4c(c3c2)n(-c2ccc(N3CCNCC3)c(C(F)(F)F)c2)c(=O)n4C)cn1 | 1.22 | 0.44 | 0.36 | -0.28 | 0.61 | 0.72 | 2.17 | 7.13 | 1.98 | 0.01 | 0.96 | 10.2 | 2.52 | 0.28 | 0.54 | 0.36 | 4.63 | 0.38 | 0.59 | 0.06
OC1CCC(Oc2cccc3cnc(Nc4ccc5nc[nH]c5c4)nc23)CC1 (stereo not given) | 17.1 | 2.66 | 0.39 | 8.52 | 5.39 | 7.93 | 7.28 | 7.42 | 4.8 | 5.03 | 4.38 | 13.5 | 18.9 | 0.67 | 2.88 | 1.07 | 12.4 | 0.29 | 1.85 | 0.34
CCn1c2ccccc2c2cc(Nc3ccnc(NCCCN4CCOCC4)n3)ccc21 | 0.77 | 0.13 | 0.05 | -0.48 | 0.11 | 0.22 | 0.04 | 1.09 | 1.71 | 0.46 | 0.23 | 3.68 | -1.41 | 0.55 | 0.41 | 0.2 | 0.02 | 0.32 | 1.17 | 0.72
COc1cc2ccc(=O)oc2cc1O [Scopoletin] | 0.7 | 0.13 | 0.44 | 0.02 | 0.3 | 0.69 | 0.22 | 0.41 | 0.05 | 0.47 | -0.06 | 0.76 | 2.23 | -0.1 | 0.06 | -0.08 | -0.43 | 0.22 | 1.13 | 0.87
COc1cccc2cc(-c3nc([C@H]4CC[C@H](C(=O)O)CC4)n4ncnc(N)c34)[nH]c12 | 0.26 | 0.38 | 0.31 | 0.34 | 0.03 | 0.32 | 0.58 | 3.43 | 0.98 | 0.32 | 0.17 | 3.87 | -4.58 | 0.34 | 0.73 | 0.5 | -0.07 | 0.66 | 0.52 | 0.08
Cc1cc(Nc2cc(N)ncn2)c(=O)n2c1C(=O)NC21CCCCC1 | 0.8 | 0.09 | 0.28 | 0.13 | 0.19 | 0.47 | 0.4 | 0.45 | 0.09 | 0.53 | 0.21 | 5.64 | 1.99 | -0.15 | 0.03 | 0.05 | 0.4 | 0.25 | 0.6 | 0.71
CNC(=O)Nc1ccc(-c2nc(N3CC4CCC(C3)O4)c3cnn(C4CCC5(CC4)OCCO5)c3n2)cc1 | 0.68 | 0.19 | 0.28 | 0.26 | 0.16 | 0.34 | -0.43 | 0.16 | 1.69 | 0.57 | 0.62 | 0.66 | -1.09 | 0.58 | 0.69 | 0.65 | -0.11 | 0.61 | 0.67 | 0.15
